Pf apPOL inh – Pf-apPOL inhibitors, biochemical, fluorescence | 0.25% of 210,000 active | Recombinant Pf-apPOL, molecular beacon fluorescence, 1.5 h | Plasmodium falciparum apicoplast DNA polymerase (apPOL) | AID 1794808, 2022 | inhibition, % at 10 µM
mHTT-CaM PPI inh – mutant huntingtin-calmodulin interaction inhibitors – biochemical, AlphaScreen, primary screen. P42858. AlphaScreen His-mHTT/GST-CaM binding, luminescence. inhibition, % at 15 µM. 3.6% of 190,000 active;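 note: 0% = both proteins with DMSO and 100% = one protein alone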
Starred values were filed as active, the others as inactive; x = not tested or not shown. This is a sample that favours compounds with a hit; in the whole collection about 3.5% have one here. Cut-off read from the data, not from the text of the source: active = inhibition above about 50%; inactive = the rest.

SMILES | Pf apPOL inh | mHTT-CaM PPI inh
O=[N+]([O-])c1cccc(S(=O)(=O)NC2CCCC2)c1 | 2.1 | -3.8
O=[N+]([O-])c1cccc(S(=O)(=O)N2CCCC2)c1 | -10.0 | -3.4
Cc1ccc(C(c2ccc(C)o2)c2cc([N+](=O)[O-])cc(Br)c2O)o1 | -4.0 | 64.7*
O=C(NCCCn1ccnc1)C(=O)Nc1ccc2c(c1)OCCO2 | -2.3 | -3.3
Cc1noc(COC2CCN(C(=O)c3ccccc3F)CC2)n1 | -4.2 | -7.4
Cc1ccccc1NC(=O)c1cnn2c3c(cnc12)CCCCCC3 | -1.3 | 4.7
CCOc1cc(/C=C2\SC(=N)NC2=O)ccc1OC | -1.1 | 11.0
CC(CCC(=O)N=Nc1c(O)[nH]c2c(Cl)cc(Cl)cc12)C1CCC2C3C(O)CC4CC(O)CCC4(C)C3CCC12C (centres undefined) | 0.1 | 66.9*
Cn1nc(C(=O)N2CCc3[nH]nc(-c4ccccc4)c3C2)c2ccccc21 | -6.2 | 87.4*
O=C(NC1CCCCC1N1C(=O)CSC1=O)c1ccc[nH]c1=O (centres undefined) | -3.0 | -5.0
CCc1nc2c(NC(=O)c3ccccc3Br)cccn2n1 | -3.1 | 0.3
CC(C)CC(=O)N1CCCC(c2ccnc(Nc3ccccc3)n2)C1 (centres undefined) | -2.0 | 70.8*
COc1ccc(C=C2Oc3cc(C)cc(O)c3C2=O)c(OC)c1OC | -5.3 | 74.6*
CCOc1c(C)cc(-c2ncccc2O)cc1C | -0.2 | -0.8
N#CC1=C(N)Oc2n[nH]c(-c3ccc4c(c3)OCO4)c2C1c1ccc2c(c1)OCO2 (centres undefined) | -13.5 | 26.0
CN(C)CCNC(=O)COc1ccc(C23CC4CC(CC(C4)C2)C3)cc1 | -3.1 | 95.4*
Cn1cc2c3c(cccc31)CN(C(=O)c1ccc(Br)cc1)CC2 | -4.7 | 54.3*
O=C(NNC(=O)c1ccc(Cl)cc1)C(=O)NNC(=O)c1ccc(Cl)cc1 | 90.4* | x
CCN1C(=O)C(O)(CC(=O)c2ccccc2OC)c2ccccc21 (centres undefined) | 1.4 | 0.5
CCOc1ccc(CN2CCc3nc(Nc4ccc5c(c4)OCCO5)ncc3C2)cc1OC | 2.6 | 52.6*
COc1c(C(=O)Nc2ccc3c(c2)OCO3)sc2cc(Cl)ccc12 | -1.2 | 37.4
CCN1C(=O)COc2ccc(-c3noc(-c4cccc(C)c4)n3)cc21 | -0.2 | -2.7
COc1cccc(CN2CCc3c(cc(C(=O)Nc4cc(C)ccc4OC)n3C)C2)c1 | -5.4 | 85.8*
c1cc(Nc2ncnc3sc4c(c23)CCC4)ccn1 | 4.3 | 3.6
O=C(CN1C(=O)S/C(=C\c2c(Cl)cccc2Cl)C1=O)Nc1cc([N+](=O)[O-])ccc1O | -19.1 | 61.0*
SMILES | Pf apPOL inh | mHTT-CaM PPI inh
O=C(c1ccc2c(c1)OCO2)N1CCc2c(nc3cc(-c4ccccc4)[nH]n3c2=O)C1 | -1.3 | -0.9
COc1ccc(CNC(=O)c2cc3c(n2C)CCN(Cc2ccc(F)cc2)C3)cc1OC | -5.3 | 75.6*
CCOc1ccccc1C(=O)Nc1ccc2c(c1)N(CCOC)CCC2 | -3.4 | 45.5
CC(NC(=O)CC1Sc2ccccc2NC1=O)C(C)(C)C (centres undefined) | 1.9 | -11.8
CC(=O)n1cc(C=C2N=C(c3ccccc3)OC2=O)c2ccccc21 | -9.2 | x
CCCN1CCN(c2ncc3c(n2)CCN(Cc2ccc(Br)cc2)C3)CC1 | -3.9 | 31.8
Cc1ccc(NC(=O)Cn2cnc3c(-c4ccc(F)cc4)csc3c2=O)cc1F | 2.8 | -23.9
CC(C)CNC(=O)C1CCN(c2ncccc2-c2nc(-c3cccc(F)c3)no2)CC1 | -5.1 | -11.6
CC(=O)N1CCC2(CC1)N=C(c1ccc(C)c(C)c1)CC(c1cc(Cl)ccc1O)N2 (centres undefined) | -2.1 | 63.3*
CCCOc1ccc(C(=O)Nc2ccc(Cl)cc2)cc1 | -327.9 | -13.4
CC(C)C1C(=O)N(Cc2cn(CCC3OCCCO3)nn2)CCS(=O)(=O)N1Cc1ccc(-c2cccc(CO)c2)cc1 (centres undefined) | -7.3 | 45.5
CC(=O)NC1(C(F)(F)F)NC(=O)N(Cc2ccccc2)C1=O (centres undefined) | -0.8 | 2.0
COc1ccc(C2C(C(=O)Nc3ccc(Cl)cc3)=C(C)Nc3ncnn32)cc1Br (centres undefined) | 1.7 | 40.0
C(=Nc1c(-c2ccccc2)nc2n1CCS2)c1ccccc1 | -21.4 | 59.0*
Nc1ccc2cc3ccc(N)cc3nc2c1 | x | 54.8*
C=CCc1ccccc1OCC(O)CN1CCCCC1 (centres undefined) | -5.6 | -5.9
Cc1c(Cc2ccc(Cl)cc2)c(NCCCn2ccnc2)n2c(nc3ccccc32)c1C#N | 0.7 | -5.0
O=c1[nH]cnc2sccc12 | -1.2 | x
CCc1ccc(O)c(N=Cc2cc(Br)ccc2O)c1 | -9.6 | 31.0
CNN=C1CCC2C3CCc4cc(O)ccc4C3CCC12C (centres undefined) | -11.4 | -2.7
O=C(Nc1nnc(-c2ccno2)o1)c1cccs1 | 30.5 | 81.5*
Cc1ccc(NCC(O)Cn2c(C)c(C)c3ccccc32)cc1C (centres undefined) | -1.5 | 71.0*
CCOc1ccccc1Nc1nc(-c2ccccn2)cs1 | -3.1 | 37.0
COc1cccc(NC(=O)c2ccccc2I)c1 | 0.9 | -2.5
CC(CCC(=O)O)C1CCC2C3CC(O)C4CC(O)CCC4(C)C3CCC12C (centres undefined) | -8.9 | 19.0
SMILES | Pf apPOL inh | mHTT-CaM PPI inh
Nc1cc(S(=O)(=O)O)c(N)c2c1C(=O)c1ccccc1C2=O | 31.2 | x
Cc1sc2ncnc(Cl)c2c1C | x | -7.9
O=C(O)[C@H]1CC=C[C@H]2CCN(Cc3ccc(Cl)c(Cl)c3)C(=O)[C@@H]12 | -8.4 | 34.8
COc1ccc(OC)c(CNc2cc([N+](=O)[O-])ccc2OC)c1 | 22.5 | -3.3
O=C(Cc1ccc(F)cc1)N1CCCC(c2ccnc(Nc3ccccc3)n2)C1 (centres undefined) | -5.2 | 96.2*
CN(C)c1ccc(CNc2ccc3c(c2)ncn3C)cc1 | -4.0 | 20.0
CCCc1cc(C2CCCN2C(=O)Nc2ccccc2OC)no1 (centres undefined) | -2.2 | -7.0
COc1ccc(-c2c(O)c3ccc(O)cc3oc2=O)cc1 | 0.9 | 0.5
COc1ccc(OC)c(Nc2nc(CC(=O)NCCc3c[nH]c4ccccc34)cs2)c1 | -3.6 | 53.4*
CCc1ccc(C2C(C#N)=C(SCC(=O)c3cccc([N+](=O)[O-])c3)NC(C)=C2C(C)=O)cc1 (centres undefined) | -3.4 | 45.4
COc1cc(/C=C2/SC(=N)NC2=O)ccc1OCc1ccccc1 | 0.9 | 28.0
O=C(NCc1ccccc1)N1CCCC1c1ccc(Cl)cc1 (centres undefined) | -4.4 | -6.1
O=C1NC2(CCN(Cc3ccc(Cl)cc3)CC2)N=C1c1ccccc1 | -3.0 | 55.5*
Fc1ccccc1OCCCCOc1ccccc1F | -3.1 | -23.5
Cc1c(Cc2ccccc2)sc(NC(=O)C(F)(F)F)c1C(N)=O | 1.2 | 16.0
CC(=O)N1c2ccccc2CCc2ccc([N+](=O)[O-])cc21 | -7.2 | -0.2
